Source: article PMC7862700, “An all-to-all approach to the identification of sequence-specific readers for epigenetic DNA modifications on cytosine”

Experiments:
Experiment in all cases: DAPPL (digital affinity profiling via proximity ligation, sequencing); 10 mM Tris-HCl pH 7.5, 50 mM NaCl, 1 mM DTT, 4% glycerol, room temperature, 30 min; GST-TFs on glutathione beads, 16-mer random dsDNA library, 0.1% formaldehyde crosslink after washing; high values mean tight binding
FLI1 = molecular target: T1, FLI1 (Homo sapiens, UniProt Q01543 1-452); conditions: protein: recombinant; tags: N-terminal GST; dsDNA, one strand shown
T1 sequence: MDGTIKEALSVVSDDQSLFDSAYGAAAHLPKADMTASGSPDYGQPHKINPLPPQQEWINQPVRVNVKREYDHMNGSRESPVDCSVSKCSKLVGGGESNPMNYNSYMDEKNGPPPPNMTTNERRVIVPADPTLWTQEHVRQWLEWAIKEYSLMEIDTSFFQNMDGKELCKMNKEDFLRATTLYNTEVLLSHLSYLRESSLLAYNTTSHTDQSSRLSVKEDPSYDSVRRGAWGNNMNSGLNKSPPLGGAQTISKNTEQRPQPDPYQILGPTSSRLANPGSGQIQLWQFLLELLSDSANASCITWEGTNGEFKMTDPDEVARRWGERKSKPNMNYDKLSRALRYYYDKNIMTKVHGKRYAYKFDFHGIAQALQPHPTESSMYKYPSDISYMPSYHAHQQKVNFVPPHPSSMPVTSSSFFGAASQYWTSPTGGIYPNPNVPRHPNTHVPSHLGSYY
In short: (§1)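 After expression in yeast as GST fusions, human transcription factors were bound to glutathione beads, DNA-barcoded and mixed with a tag-only sample. The pools were incubated with 200 nmole of a 16-mer random double-stranded DNA library in Tris/NaCl/DTT/glycerol buffer (30 min, room temperature), washed and crosslinked with 0.1% formaldehyde. Proximity ligation with BsaI/T4 ligase ran for 1 h at 37 °C, before PCR amplification and sequencing on an Illumina NextSeq500. Binding signal is a hexamer's read frequency for a factor divided by its frequency for the tag-only sample.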

ELK1 = molecular target: T2, ELK1 (Homo sapiens, UniProt P19419 1-428); conditions: protein: recombinant; tags: N-terminal GST; dsDNA, one strand shown
T2 sequence: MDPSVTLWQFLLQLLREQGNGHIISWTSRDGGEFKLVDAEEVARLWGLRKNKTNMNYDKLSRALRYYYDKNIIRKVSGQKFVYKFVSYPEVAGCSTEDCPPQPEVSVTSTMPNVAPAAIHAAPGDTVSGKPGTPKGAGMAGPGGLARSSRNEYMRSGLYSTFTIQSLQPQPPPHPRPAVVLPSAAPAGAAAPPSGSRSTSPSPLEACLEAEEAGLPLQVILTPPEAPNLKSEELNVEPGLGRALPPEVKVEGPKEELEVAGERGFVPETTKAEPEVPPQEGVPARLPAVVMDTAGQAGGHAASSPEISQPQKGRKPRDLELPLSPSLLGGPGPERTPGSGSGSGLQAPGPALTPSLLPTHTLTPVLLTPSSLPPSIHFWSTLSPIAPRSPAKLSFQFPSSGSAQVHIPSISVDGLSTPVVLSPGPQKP
In short: as §1

GABPA = molecular target: T3, GABPA (Homo sapiens, UniProt Q06546 1-454); conditions: protein: recombinant; tags: N-terminal GST; dsDNA, one strand shown
T3 sequence: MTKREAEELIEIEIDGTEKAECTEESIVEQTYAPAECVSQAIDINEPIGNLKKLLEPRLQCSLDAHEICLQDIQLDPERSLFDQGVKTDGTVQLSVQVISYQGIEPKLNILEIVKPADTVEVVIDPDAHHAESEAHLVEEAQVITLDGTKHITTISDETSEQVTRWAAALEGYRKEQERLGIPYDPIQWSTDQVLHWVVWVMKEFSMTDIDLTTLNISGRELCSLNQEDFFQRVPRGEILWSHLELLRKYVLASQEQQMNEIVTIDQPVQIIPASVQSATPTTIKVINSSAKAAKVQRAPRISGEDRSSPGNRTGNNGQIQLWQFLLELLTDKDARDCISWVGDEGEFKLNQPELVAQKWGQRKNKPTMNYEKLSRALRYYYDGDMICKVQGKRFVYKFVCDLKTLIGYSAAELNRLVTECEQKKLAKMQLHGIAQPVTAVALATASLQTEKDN
In short: as §1

ERG = molecular target: T4, ERG (Homo sapiens, UniProt P11308 1-479); conditions: protein: recombinant; tags: N-terminal GST; dsDNA, one strand shown
T4 sequence: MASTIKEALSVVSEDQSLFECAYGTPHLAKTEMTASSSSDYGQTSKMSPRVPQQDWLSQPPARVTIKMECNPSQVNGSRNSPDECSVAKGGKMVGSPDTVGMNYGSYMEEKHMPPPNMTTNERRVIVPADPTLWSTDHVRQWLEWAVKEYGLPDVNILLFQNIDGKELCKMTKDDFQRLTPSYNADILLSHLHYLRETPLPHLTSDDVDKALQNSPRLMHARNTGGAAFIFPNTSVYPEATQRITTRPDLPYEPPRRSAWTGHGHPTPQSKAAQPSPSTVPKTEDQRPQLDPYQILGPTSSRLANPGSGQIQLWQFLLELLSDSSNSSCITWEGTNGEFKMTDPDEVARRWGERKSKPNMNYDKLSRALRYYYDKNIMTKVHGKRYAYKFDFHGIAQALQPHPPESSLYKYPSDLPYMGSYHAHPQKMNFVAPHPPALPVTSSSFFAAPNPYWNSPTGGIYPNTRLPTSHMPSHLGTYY
In short: as §1

ELF1 = ELF1 (Homo sapiens, UniProt P32519 1-619); conditions: protein: recombinant; tags: N-terminal GST; dsDNA, one strand shown
ELF1, sequence (P32519 whole entry): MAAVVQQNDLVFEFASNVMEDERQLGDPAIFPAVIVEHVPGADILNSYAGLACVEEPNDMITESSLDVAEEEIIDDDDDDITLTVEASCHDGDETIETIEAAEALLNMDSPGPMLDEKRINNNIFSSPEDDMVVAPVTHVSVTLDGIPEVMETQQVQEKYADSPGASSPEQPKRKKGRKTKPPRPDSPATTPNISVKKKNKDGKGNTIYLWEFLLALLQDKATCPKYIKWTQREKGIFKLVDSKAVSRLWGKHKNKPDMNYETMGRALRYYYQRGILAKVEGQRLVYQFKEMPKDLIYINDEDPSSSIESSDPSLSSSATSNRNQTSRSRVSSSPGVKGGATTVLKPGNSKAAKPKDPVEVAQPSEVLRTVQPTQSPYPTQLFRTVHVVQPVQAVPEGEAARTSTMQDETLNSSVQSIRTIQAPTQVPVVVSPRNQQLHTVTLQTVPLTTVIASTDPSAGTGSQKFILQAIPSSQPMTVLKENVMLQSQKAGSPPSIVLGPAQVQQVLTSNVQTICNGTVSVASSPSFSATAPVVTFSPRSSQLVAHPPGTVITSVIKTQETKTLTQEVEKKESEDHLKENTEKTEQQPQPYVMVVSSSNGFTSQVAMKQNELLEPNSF
In short: as §1

EHF = molecular target: T5, EHF (Homo sapiens, UniProt Q9NZC4 1-300); conditions: protein: recombinant; tags: N-terminal GST; dsDNA, one strand shown
T5 sequence: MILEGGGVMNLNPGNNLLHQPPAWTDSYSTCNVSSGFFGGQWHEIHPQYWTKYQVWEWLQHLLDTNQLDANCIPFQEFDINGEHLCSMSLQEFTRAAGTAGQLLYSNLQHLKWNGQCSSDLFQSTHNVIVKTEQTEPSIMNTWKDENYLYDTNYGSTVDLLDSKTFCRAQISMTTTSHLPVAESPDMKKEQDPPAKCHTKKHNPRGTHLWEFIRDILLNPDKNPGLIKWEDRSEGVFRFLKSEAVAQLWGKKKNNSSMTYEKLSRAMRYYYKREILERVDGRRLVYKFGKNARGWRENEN
In short: as §1

SPI1 = SPI1 (Homo sapiens, UniProt P17947 1-270); conditions: protein: recombinant; tags: N-terminal GST; dsDNA, one strand shown
In short: as §1

SPIB = SPIB (Homo sapiens, UniProt Q01892 1-262); conditions: protein: recombinant; tags: N-terminal GST; dsDNA, one strand shown
SPIB, sequence (Q01892 whole entry): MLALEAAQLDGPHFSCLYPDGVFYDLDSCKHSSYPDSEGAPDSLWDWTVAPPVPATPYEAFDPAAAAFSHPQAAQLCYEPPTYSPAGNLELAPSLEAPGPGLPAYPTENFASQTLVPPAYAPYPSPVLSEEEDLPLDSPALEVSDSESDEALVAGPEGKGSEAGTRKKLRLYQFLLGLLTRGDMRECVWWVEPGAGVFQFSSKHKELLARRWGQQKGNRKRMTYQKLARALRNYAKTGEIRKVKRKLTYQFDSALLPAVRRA
In short: as §1

ELK3 = molecular target: T6, ELK3 (Homo sapiens, UniProt P41970 1-407); conditions: protein: recombinant; tags: N-terminal GST; dsDNA, one strand shown
T6 sequence: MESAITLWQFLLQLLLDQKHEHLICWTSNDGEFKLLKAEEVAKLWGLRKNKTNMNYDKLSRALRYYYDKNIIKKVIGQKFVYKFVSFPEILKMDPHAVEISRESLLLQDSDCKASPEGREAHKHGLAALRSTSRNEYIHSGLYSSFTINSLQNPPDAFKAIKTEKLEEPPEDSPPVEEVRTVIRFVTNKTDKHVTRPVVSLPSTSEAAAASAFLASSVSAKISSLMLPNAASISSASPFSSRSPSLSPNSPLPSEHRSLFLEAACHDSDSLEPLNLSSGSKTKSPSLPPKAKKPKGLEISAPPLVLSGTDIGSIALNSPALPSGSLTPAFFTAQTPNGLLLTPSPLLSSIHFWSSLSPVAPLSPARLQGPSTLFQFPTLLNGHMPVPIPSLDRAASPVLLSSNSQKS
In short: as §1

FEV = molecular target: T7, FEV (Homo sapiens, UniProt Q99581 1-238); conditions: protein: recombinant; tags: N-terminal GST; dsDNA, one strand shown
T7 sequence: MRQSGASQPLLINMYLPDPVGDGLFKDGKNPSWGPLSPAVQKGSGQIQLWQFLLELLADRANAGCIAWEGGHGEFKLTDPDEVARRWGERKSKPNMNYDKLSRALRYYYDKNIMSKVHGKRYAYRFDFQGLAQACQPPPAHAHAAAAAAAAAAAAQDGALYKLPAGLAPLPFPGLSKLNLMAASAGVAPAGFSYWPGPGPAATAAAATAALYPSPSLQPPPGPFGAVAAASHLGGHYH
In short: as §1

ETV5 = ETV5 (Homo sapiens, UniProt P41161 1-510); conditions: protein: recombinant; tags: N-terminal GST; dsDNA, one strand shown
ETV5, sequence (P41161 whole entry): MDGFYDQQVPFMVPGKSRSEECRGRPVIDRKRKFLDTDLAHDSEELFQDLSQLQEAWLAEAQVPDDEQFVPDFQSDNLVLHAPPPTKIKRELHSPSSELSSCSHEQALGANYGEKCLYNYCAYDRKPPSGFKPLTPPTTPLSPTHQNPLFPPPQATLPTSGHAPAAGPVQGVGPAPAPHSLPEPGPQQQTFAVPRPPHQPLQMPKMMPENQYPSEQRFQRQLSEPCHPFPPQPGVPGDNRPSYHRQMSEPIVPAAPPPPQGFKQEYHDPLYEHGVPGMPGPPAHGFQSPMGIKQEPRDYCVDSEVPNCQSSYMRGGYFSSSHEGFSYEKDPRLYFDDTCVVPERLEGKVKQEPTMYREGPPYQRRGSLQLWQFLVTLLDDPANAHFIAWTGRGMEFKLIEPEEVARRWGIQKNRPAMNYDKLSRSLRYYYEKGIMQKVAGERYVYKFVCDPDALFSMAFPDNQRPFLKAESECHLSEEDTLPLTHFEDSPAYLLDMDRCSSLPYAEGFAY
In short: as §1

HSF1 = HSF1 (Homo sapiens, UniProt Q00613 1-529); conditions: protein: recombinant; tags: N-terminal GST; chain copies: 3; dsDNA, one strand shown
HSF1, sequence (Q00613 whole entry): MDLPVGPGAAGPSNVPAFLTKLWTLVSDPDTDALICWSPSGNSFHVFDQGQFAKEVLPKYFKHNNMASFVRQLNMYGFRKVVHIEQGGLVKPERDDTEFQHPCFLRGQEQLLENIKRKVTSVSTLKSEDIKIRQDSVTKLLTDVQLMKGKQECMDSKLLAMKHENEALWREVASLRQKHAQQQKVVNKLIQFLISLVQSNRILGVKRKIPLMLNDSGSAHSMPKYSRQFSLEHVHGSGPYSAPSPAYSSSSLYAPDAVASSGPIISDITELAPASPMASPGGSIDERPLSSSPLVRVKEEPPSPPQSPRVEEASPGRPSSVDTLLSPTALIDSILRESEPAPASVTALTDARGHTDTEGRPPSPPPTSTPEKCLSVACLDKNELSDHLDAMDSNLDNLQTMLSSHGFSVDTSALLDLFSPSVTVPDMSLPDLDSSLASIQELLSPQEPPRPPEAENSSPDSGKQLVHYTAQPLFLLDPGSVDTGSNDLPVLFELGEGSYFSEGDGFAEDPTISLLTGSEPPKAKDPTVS
In short: as §1

SPIC = molecular target: T8, SPIC (Homo sapiens, UniProt Q8N5J4 1-248); conditions: protein: recombinant; tags: N-terminal GST; dsDNA, one strand shown
T8 sequence: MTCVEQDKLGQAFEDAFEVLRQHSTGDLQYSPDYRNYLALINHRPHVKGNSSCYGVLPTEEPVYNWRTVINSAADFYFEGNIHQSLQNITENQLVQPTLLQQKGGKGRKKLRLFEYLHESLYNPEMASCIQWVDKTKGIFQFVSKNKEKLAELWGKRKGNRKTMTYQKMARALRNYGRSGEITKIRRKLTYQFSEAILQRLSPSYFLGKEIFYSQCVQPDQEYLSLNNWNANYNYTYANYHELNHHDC
In short: as §1

ELF4 = ELF4 (Homo sapiens, UniProt Q99607 1-663); conditions: protein: recombinant; tags: N-terminal GST; dsDNA, one strand shown
ELF4, sequence (Q99607 whole entry): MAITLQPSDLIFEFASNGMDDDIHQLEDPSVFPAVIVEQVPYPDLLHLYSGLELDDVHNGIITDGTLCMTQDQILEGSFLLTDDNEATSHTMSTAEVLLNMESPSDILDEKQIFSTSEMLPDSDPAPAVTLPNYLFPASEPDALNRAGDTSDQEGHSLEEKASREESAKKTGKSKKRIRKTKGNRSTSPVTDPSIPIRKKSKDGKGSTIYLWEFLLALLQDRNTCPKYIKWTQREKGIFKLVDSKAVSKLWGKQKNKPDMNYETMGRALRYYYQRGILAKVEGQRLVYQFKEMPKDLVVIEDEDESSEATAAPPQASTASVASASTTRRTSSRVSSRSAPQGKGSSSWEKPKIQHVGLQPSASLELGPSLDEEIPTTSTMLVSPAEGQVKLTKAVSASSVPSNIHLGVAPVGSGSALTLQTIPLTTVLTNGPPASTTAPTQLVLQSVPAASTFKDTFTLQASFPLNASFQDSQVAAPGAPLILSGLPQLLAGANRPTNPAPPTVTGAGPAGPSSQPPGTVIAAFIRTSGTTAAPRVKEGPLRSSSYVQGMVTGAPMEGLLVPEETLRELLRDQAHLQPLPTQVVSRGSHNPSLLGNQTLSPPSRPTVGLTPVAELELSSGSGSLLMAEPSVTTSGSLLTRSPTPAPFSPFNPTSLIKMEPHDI
In short: as §1

ELK4 = molecular target: T9, ELK4 (Homo sapiens, UniProt P28324-2 1-405); conditions: protein: recombinant; tags: N-terminal GST; dsDNA, one strand shown
T9 sequence: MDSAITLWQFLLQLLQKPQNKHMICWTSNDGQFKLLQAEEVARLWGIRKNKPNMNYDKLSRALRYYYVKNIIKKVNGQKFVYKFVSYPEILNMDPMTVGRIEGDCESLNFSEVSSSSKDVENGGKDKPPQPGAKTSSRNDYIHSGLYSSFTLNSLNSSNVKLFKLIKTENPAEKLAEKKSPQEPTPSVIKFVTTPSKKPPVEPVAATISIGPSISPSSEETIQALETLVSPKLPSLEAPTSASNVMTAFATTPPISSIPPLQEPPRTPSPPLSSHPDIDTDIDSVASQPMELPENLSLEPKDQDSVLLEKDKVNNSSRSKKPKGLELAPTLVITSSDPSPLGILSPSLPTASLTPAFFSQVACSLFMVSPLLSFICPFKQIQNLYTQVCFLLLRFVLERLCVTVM
In short: as §1

ETV2 = molecular target: T10, ETV2 (Homo sapiens, UniProt O00321 1-342); conditions: protein: recombinant; tags: N-terminal GST; dsDNA, one strand shown
T10 sequence: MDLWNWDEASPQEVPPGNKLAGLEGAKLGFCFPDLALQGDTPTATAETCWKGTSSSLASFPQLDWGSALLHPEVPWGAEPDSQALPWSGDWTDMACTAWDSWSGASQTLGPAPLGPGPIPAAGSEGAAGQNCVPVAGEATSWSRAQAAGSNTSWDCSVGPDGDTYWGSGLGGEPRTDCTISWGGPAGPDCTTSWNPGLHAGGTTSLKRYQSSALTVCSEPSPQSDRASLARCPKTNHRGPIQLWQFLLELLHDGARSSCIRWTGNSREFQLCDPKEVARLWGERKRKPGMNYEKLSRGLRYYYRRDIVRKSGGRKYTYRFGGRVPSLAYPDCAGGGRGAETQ
In short: as §1

ELF3 = molecular target: T11, ELF3 (Homo sapiens, UniProt P78545 1-371); conditions: protein: recombinant; tags: N-terminal GST; dsDNA, one strand shown
T11 sequence: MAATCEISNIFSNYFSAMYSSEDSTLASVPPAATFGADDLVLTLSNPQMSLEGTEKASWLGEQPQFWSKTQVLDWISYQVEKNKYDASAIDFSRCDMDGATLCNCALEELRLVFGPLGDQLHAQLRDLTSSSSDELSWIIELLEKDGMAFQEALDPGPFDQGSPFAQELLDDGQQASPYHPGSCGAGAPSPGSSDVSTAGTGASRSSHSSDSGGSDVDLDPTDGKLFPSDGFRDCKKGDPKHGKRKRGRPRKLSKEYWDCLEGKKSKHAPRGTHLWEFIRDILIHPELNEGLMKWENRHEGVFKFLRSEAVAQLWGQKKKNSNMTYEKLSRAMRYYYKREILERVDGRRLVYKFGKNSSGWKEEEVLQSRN
In short: as §1

CRX = CRX (Homo sapiens, UniProt O43186 1-299); conditions: protein: recombinant; tags: N-terminal GST; dsDNA, one strand shown
CRX, sequence (O43186 whole entry): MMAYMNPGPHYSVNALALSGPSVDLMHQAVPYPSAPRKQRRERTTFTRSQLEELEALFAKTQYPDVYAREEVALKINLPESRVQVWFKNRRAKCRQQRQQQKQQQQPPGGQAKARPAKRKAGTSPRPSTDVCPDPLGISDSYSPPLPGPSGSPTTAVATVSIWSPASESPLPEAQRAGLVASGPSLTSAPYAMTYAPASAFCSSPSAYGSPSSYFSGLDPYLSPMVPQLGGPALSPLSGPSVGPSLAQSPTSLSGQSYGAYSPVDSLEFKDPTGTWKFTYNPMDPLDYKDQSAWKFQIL
In short: as §1

ETV1 = ETV1 (Homo sapiens, UniProt P50549 1-477); conditions: protein: recombinant; tags: N-terminal GST; dsDNA, one strand shown
ETV1, sequence (P50549 whole entry): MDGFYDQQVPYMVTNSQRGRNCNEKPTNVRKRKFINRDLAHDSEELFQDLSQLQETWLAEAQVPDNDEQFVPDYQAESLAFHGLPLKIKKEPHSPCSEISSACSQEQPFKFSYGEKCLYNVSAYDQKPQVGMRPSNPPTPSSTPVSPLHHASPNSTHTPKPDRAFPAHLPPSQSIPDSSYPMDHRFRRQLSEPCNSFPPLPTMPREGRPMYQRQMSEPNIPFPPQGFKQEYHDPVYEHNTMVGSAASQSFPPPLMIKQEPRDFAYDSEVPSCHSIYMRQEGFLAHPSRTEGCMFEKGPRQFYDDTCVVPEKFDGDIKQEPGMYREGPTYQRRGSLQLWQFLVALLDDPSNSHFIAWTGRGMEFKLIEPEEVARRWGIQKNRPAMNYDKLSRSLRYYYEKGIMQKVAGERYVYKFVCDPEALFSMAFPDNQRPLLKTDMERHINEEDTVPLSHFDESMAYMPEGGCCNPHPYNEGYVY
In short: as §1

In the case of TGTATG, the binding signal (FLI1) is reported as 1.31 fold enrichment (6-mer frequency, TF over GST control), the binding signal (ELK1) is reported as 1.16 fold enrichment (6-mer frequency, TF over GST control) and the binding signal (GABPA) is reported as 1.25 fold enrichment (6-mer frequency, TF over GST control). The binding signal (ERG) was 1.14 fold enrichment (6-mer frequency, TF over GST control), the binding signal (ELF1) was 1.23 fold enrichment (6-mer frequency, TF over GST control) and the binding signal (EHF) was 1.2 fold enrichment (6-mer frequency, TF over GST control). For the same sequence, the binding signal (SPI1) was 1.18 fold enrichment (6-mer frequency, TF over GST control), the binding signal (SPIB) was 1.16 fold enrichment (6-mer frequency, TF over GST control) and the binding signal (ELK3) was 1.22 fold enrichment (6-mer frequency, TF over GST control). For the same sequence, the binding signal (FEV) was 1.21 fold enrichment (6-mer frequency, TF over GST control), the binding signal (ETV5) was 1.28 fold enrichment (6-mer frequency, TF over GST control) and the binding signal (HSF1) was 1.06 fold enrichment (6-mer frequency, TF over GST control). The binding signal (SPIC) was 1.09 fold enrichment (6-mer frequency, TF over GST control), the binding signal (ELF4) was 1.22 fold enrichment (6-mer frequency, TF over GST control) and the binding signal (ELK4) was 1.34 fold enrichment (6-mer frequency, TF over GST control). For the same sequence, the binding signal (ETV2) was 1.18 fold enrichment (6-mer frequency, TF over GST control), the binding signal (ELF3) was 1.19 fold enrichment (6-mer frequency, TF over GST control) and the binding signal (CRX) was 1.04 fold enrichment (6-mer frequency, TF over GST control). The binding signal (ETV1) was 1.27 fold enrichment (6-mer frequency, TF over GST control).
